A selection: hits, their analogues and other compounds. The true share with any hit is near 8%.
KB-V1 cytotox = kills drug-selected multidrug resistant KB-V1 cells. KB-V1 MDR cells viability, CellTiter-Glo, 72 h. Potency, µM (doses to about 46.1 µM), actives largely listed as cytotoxic. 3.4% of 400,000 active. AID 1347076; further: on the % scale 0 is the no-effect control and ±100 the full control effect; nearly all actives have a fitted effect of over 60% in size
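Potencies derive from concentration-effect curves fitted to normalized luminescence (CellTiter-Glo) of KB-V1 cells treated for 72 h at 37 degrees C in phenol-red-free DMEM containing 10% FBS.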
MCF10A rereplic = induces DNA re-replication in MCF 10a normal breast cells. 2.9% of 350,000 active. MCF 10A DNA re-replication, Hoechst nuclear intensity, 48 h. Potency, µM (top dose mostly 46.1 µM), for the others: at the highest dose activity, positive = re-replication, most hits filed as activators. AID 624296; further: % of control where 0% means no effect; nearly all actives have a fitted effect of over 50% in size
HT1080 IDH1KD tx = HT-1080 IDH1 knockdown cell toxicity (counter line); HT-1080 IDH1 knockdown viability, ATP luminescence, 48 h; Potency, µM (series often up to 46.1 µM), inactives show top-dose activity, negative = toxicity, actives largely listed as cytotoxic; 2% of 360,000 active;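 further: 0% = DMSO wells and -100% = cell-free medium wells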
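HT-1080-IDH1KD cells (IDH1 knocked down), 750/well in RPMI with 5% FBS, treated with compound 48 h at 37 degrees C. Viability by CellTiter-Glo luminescence, normalised to DMSO and no-cell wells; concentration-response curves classed.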
KB-3-1 cytotox = kills parental KB-3-1 adenocarcinoma cells; KB-3-1 viability, CellTiter-Glo ATP luminescence, 72 h; Potency, µM (doses to about 46.1 µM), usual class: cytotoxic; 1.4% of 400,000 active; further: on the % scale 0 is the no-effect control and ±100 the full control effect; nearly all actives have a fitted effect of over 60% in size
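Cytotoxicity measured as CellTiter-Glo luminescence after 72 h at 37 C. Compound titrations were pinned onto drug-naive KB-3-1 parental adenocarcinoma cells grown in DMEM with 10% FBS, and normalized data fitted to concentration-response curves.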
HT1080-NT tox = kills 2HG-producing HT-1080-NT fibrosarcoma cells; 1.6% of 360,000 active; HT-1080-NT fibrosarcoma viability, CellTiter-Glo ATP luminescence, 48 h; Potency, µM (highest dose often 46.1 µM), for inactives: top-dose activity, negative = less viability, actives largely listed as cytotoxic;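 further: NT is the 2HG producing partner of a matched IDH1 knockdown line; 0% = DMSO-treated cells and -100% = media-only wells without cells; nearly all actives have a fitted effect of over 55% in size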
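HT-1080-NT fibrosarcoma cells (2HG-overproducing), 750 cells/well in RPMI with 5% FBS, dosed after 2 h and incubated 48 h at 37C. CellTiter-Glo luminescence normalized to DMSO and no-cell wells; concentration-response curves fitted and classed.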
SW480 rerep = inducers of DNA re-replication in SW480 colon cancer cells; SW480 DNA re-replication, Hoechst DNA content imaging, 48 h; Potency, µM (top dose mostly 46.1 µM), for inactives: at the highest dose re-replication activation, usual class: activators; 1.8% of 340,000 active; AID 624297; further: % of control where 0% means no effect; nearly all actives have a fitted effect of over 55% in size
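Quantitative HTS format with DMSO vehicle controls; 48 hr drug incubation at 37 C, then 40 min Hoechst staining and scanning imager measurement at 405 nm excitation.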
The depositor's hits bear a star; i = inactive; ? = inconclusive; nt = no result given; ! = a repeat was not active; [ ] = dose if it differs, or a comment. The call rests on the fitted dose curve; in most records, active means well fitted curve in the direction sought with a large enough effect; inconclusive means small, poorly fitted or top-dose-only effect, or another doubt; inactive means no such curve, though single readings can be large; an effect the other way counts as inactive or inconclusive. Potency means the concentration at half of the fitted maximal effect.

SMILES | KB-V1 cytotox | MCF10A rereplic | HT1080 IDH1KD tx | KB-3-1 cytotox | HT1080-NT tox | SW480 rerep
Cn1c(=O)c2c(nc(NCc3ccco3)n2C/C=C/c2ccccc2)n(C)c1=O | 3.3µM* | ? | -25% | i | -29% | ?
COC(=O)[C@@]1(Cc2ccc(F)cc2)[C@H]2c3cc(C(=O)N4CCCC4)n(Cc4ccc(C(F)(F)F)nc4)c3C[C@H]2CN1C(=O)c1ccccc1 | i | 87% | -10% | ? | -12% | 16µM*
COc1ccc(-c2cc(C(=O)Nc3c(C)nn(Cc4ccccc4)c3C)no2)cc1 | i | ? | 16µM* | i | -27%[9.24 µM] | 4%
CCNC(=S)/N=C(\N)Nc1nc(C)c2cc(C)ccc2n1 | 9.2µM* | 6% | 1% | ? | -4% | 6%
CCOc1ccc(C(CC(=O)Nc2ccc(C(=O)OC)cc2)N2Cc3ccccc3C2=O)cc1OC (stereo unspecified) | i | nt | nt | i | nt | nt
COC(=O)/C(=C/c1ccccc1)NC(=O)c1ccco1 | i | 10% | 6% | i | 5% | -2%
Cc1csc(NC(=O)c2cc3c(s2)CCCC3)n1 | i | -8% | -26% | i | -22% | 10%
O=C(Nc1c(Cl)cc([N+](=O)[O-])cc1Cl)c1cc(Cl)ccc1O | ? | nt | nt | 0.73µM* | nt | nt
O=C(Cn1c(COc2ccccc2)nc2ccccc21)Nc1cc(Cl)ccc1Cl | 23µM* | 0% | -5% | ? | -16% | 9%
Cc1nc(-c2coc3cc(C)c(N=O)c(O)c3/c2=N\N)cs1 | ? | -1% | -4% | i | 1% | -4%
CC(C)(C)c1cnnn1-c1ccc(C(=O)CCl)cc1 | 23µM* | 16µM* | ? | ? | ? | ?
C(=N\n1cnnc1)/c1cccc(Oc2ccccc2)c1 | i | 730%[0.0737 µM] | 2% | i | 4% | 21%
O=C(Nc1ccc(Br)cc1)C1CCN(C(=O)c2ccco2)CC1 | 21µM* | 3% | -8% | i | -15% | 3%
CC(=O)Nc1ccc(N2C(=O)CSC2c2c(F)cccc2Cl)cc1 (stereo unspecified) | i | 9% | -11% | ? | -5% | -15%
CCN(CC)S(=O)(=O)c1ccc(NC(=O)COC(=O)c2cnc(C)cn2)cc1 | i | 15% | 17% | i | 8% | -22%
Cc1ccc2c(CSc3nnc(C4CC4)n3N)cc(=O)oc2c1 | i | -3% | 5% | i | 7% | -2%
CCOC(=O)c1sc2nc(CSc3ccccc3)nc(N3CCC(C(N)=O)CC3)c2c1C | ? | ? | 23µM* | i | ? | 0%
N#CC1CC(c2ccc([N+](=O)[O-])cc2)=NN1c1ccc([N+](=O)[O-])cc1 (stereo unspecified) | ? | 6.5µM* | 1% | i | -4% | ?
CC(C)CCN1C(=O)CCC1(C)C(=O)NC1CCCCCC1 (stereo unspecified) | 18µM* | -11% | -23% | i | 17% | 1%
CCOc1ccc(OCC(O)CNC2CCN(Cc3ccccc3)CC2)cc1 (stereo unspecified) | 16µM* | ? | ? | ? | ? | ?
CCOc1ccc(S(=O)(=O)Nc2cccc(OC)c2)cc1 | ? | ? | 10µM* | i | ? | ?
Cc1c(NC(=O)C(C)OC(=O)C23CC4CC(CC(Br)(C4)C2)C3)c(=O)n(-c2ccccc2)n1C (stereo unspecified) | i | 1.5µM* | 11% | ? | 11% | -32%
O=C(Nc1ccc(F)c(Cl)c1)Nc1csc2ccccc12 | 12µM* | ? | 6.5µM* | ? | 9.2µM* | 12%
CN[C@H]1CC[C@@H](c2ccc(Cl)c(Cl)c2)c2ccccc21 | 21µM*! | ? | nt | ? | 7.3µM* | ?
Cc1nn(C)c(C)c1NC(=O)CSc1nnc(C)n1-c1ccccc1 | i | 0% | 0% | i | 6% | -4%
SMILES | KB-V1 cytotox | MCF10A rereplic | HT1080 IDH1KD tx | KB-3-1 cytotox | HT1080-NT tox | SW480 rerep
CN1CCN(Cc2cc(COCc3ccccc3)c3cccnc3c2O)CC1 | ? | ? | ? | ? | ? | 6.3µM*
CC(/C=N/NC(=O)Cc1cccs1)=C\c1ccccc1 | i | ? | 16% | i | 22% | 21%
COc1ccc(S(=O)(=O)Nc2cccc(-c3ccc4nncn4n3)c2)cc1F | ? | 5.8µM* | 2.3µM* | i | 4.6µM* | 5.2µM*
COc1ccccc1Cn1c(/C=C/c2ccccc2)nc2ccccc21 | 5.2µM* | ? | -21% | 16µM* | -17% | ?
CCCCCCCCCCOC(=O)C[N+](C)(C)C/C=C(/C)Cl | i | 23µM* | -10% | i | -8% | 5%
Cc1csc(NC(=O)CSc2nnc(CCNC(=O)c3cccs3)n2C)n1 | i | -1% | 3% | i | 15% | -1%
COc1ccccc1Nc1nc(Cl)c(C=O)s1 | i | 21µM* | -1% | i | -8% | 0%
CCc1ccc(OC)c(S(=O)(=O)Nc2ccccc2C)c1 | ? | ? | 8% | i | 0% | 6%
O=C(CSc1nc(-c2ccccc2)cs1)N1CCN(C(=O)c2ccco2)CC1 | 18µM* | 1% | -4% | i | 3% | 7%
